Source: PubChem
Rab9 promoter act: qHTS Assay for Rab9 Promoter Activators. Huh7 Rab9 promoter-luciferase reporter, luminescence, 24 h. Potency, µM (series often up to 9.22 µM), without a hit: top-dose activation, negative = inhibition, usual class: activators. hit rate 2.8% among 320,000. AID 485297, 2010; note: % of control where 0% means no effect; nearly all actives have a fitted effect of over 60% in size
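Cells were plated at 1500 per well in reduced-serum medium with 10% FBS and left 2 h. Compound in DMSO was then added for 24 h at 37 °C. Reporter signal was read by luminescence after 10 min with luciferase detection reagent.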
SMN2 splice up: qHTS Assay for Enhancers of SMN2 Splice Variant Expression; HEK293 SMN2-luciferase splicing reporter, luminescence, 30-36 h; Potency, µM (series often up to 46.1 µM), for inactives: top-dose activity change, positive = activation, most hits filed as activators; hit rate 2.8% among 210,000; note: % of control where 0% means no effect; nearly all actives have a fitted effect of over 55% in size
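qHTS luciferase splicing reporter: luminescence rises when SMN2 exon 7 is included in transfected HEK293 cells. Compound exposure lasted 30-36 h at 37C, with 4.5 mM final sodium butyrate as control, followed by a ONE-Glo read.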
NPC1 prom act: qHTS Assay for NPC1 Promoter Activators; Huh7 NPC1 promoter luciferase reporter, 24 h; Potency, µM (top dose mostly 9.22 µM), for inactives: at the highest dose activation, actives largely listed as activators; hit rate 2.4% among 320,000; note: % of control where 0% means no effect; nearly all actives have a fitted effect of over 60% in size
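Luminescence from an NPC1 promoter-driven luciferase reporter in stably transfected Huh7 cells was measured after 24 h compound treatment at 37 °C, followed by 10 min ambient incubation with luciferase detection reagent.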
Luc counter: Counterscreen for Luciferase (Kinase-Glo TM) Inhibition; Luciferin 4-monooxygenase (Photuris pensylvanica), Q27757; Kinase-Glo luciferase, ATP luminescence, 8 min; Potency, µM (top dose mostly 38.3 µM), for inactives: at the top dose activity change, negative = inhibition, hits mostly inhibitors; hit rate 0.28% among 200,000; note: % is set by controls: 0 for no effect and ±100 for the full control effect; nearly all actives have a fitted effect of over 60% in size
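Luminescence was the read-out, taken after 8-minute incubation at ambient temperature. Luciferase turned over luciferin with 10 uM ATP in imidazole pH 7.2 buffer containing KCl, MgCl2, Tween 20 and BSA.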
ELG1 genotox: qHTS screen for small molecules that induce genotoxicity in human embryonic kidney (HEK293T) cells expressing luciferase-tagged ELG1. HEK293T ELG1-luciferase reporter, luminescence, 16 h. Potency, µM (doses to about 46 µM), inactives show at the highest dose activity change, positive = activation, actives largely listed as activators. hit rate 1.3% among 330,000; note: % of control where 0% means no effect; nearly all actives have a fitted effect of over 60% in size
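Genotoxicity was scored as increased ELG1-luciferase reporter signal, measured by ONE-Glo luminescence (30 min, room temperature). Compound or vehicle exposure of the HEK293T reporter cells lasted 16 hr at 37°C.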
FLuc counter: qHTS profiling assay for firefly luciferase inhibitor/activator using purifed enzyme and Km concentrations of substrates (counterscreen for miR-21 project). Luciferin 4-monooxygenase (Photinus pyralis), P08659. purified FLuc, Km substrates, luminescence inhibition. Potency, µM (top dose mostly 57.5 µM), for inactives: at the highest dose activity change, negative = inhibition, usual class: inhibitors. hit rate 6.9% among 360,000;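 note: plate controls were vehicle for no effect and reference inhibitor for full effect; nearly all actives have a fitted effect of over 55% in size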
Target sequence (P08659 whole entry, looked up): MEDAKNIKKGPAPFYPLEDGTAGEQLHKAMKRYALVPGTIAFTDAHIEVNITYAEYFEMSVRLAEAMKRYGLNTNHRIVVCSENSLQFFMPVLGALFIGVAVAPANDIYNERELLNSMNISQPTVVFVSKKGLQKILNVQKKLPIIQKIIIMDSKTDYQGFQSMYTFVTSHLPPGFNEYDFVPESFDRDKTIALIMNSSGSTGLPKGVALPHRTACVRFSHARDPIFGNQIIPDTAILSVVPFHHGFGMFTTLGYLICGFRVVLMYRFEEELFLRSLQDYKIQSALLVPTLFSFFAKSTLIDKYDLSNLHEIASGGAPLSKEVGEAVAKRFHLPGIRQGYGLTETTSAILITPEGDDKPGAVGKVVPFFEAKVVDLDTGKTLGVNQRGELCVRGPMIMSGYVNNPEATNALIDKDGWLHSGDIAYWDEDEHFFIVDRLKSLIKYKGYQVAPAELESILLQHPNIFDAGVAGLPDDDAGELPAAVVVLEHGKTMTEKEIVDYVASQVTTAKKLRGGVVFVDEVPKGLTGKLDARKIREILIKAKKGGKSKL
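Purified P. pyralis luciferase (10nM final) with 10uM D-luciferin and 10uM ATP (Km levels) in 50mM Tris acetate pH 7.5, 10mM Mg acetate, 0.01% Tween-20, 0.05% BSA; qHTS 6-point titration, ~60 µM downward; luminescence read.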
* = called active by the depositor; ? = inconclusive; . = no result shown; [ ] = another dose, or the depositor's remark. Sampled rows, rich in hits. Any-hit rate of the full collection: about 7.3%. Calls come from the whole dose curve; as a rule, active = well fitted curve in the direction sought with a large enough effect; inconclusive = small, poorly fitted or top-dose-only effect, or another doubt; inactive = no such curve, though single readings can be large; an effect the other way counts as inactive or inconclusive. Potency is the fitted concentration of half-maximal effect.

SMILES	Rab9 promoter act	SMN2 splice up	NPC1 prom act	Luc counter	ELG1 genotox	FLuc counter
C=CC[C@](C)(O)c1ccccc1	.	-0.9%	.	-1.4%	.	.
Cc1ccc(/C(N)=N/OC(=O)c2ccc3c(c2)OCO3)cc1	2.82µM*	12.6µM*	3.16µM*	-15.3%	?	2.13µM*
Cc1cc(NC(=O)c2ccccc2)ncc1NC(=O)c1cccs1	3.98µM*	11.2µM*	3.55µM*	11.2µM*	?	15.1µM*
CC(C)OC(=O)NCCOC(=O)Nc1cccc(Cl)c1	6.7%	-33.7%	-6.2%	0.3%	-2.6%	-5.2%
CCn1nnc2cc(C(=O)Nc3cccc(Cl)c3C)ccc21	.	.	.	.	.	4.3%
COc1cc(Cl)c(C)cc1NC(=O)c1cccc(OC)c1OC	?	?	?	-3.4%	18.2%	6.75µM*
COc1cc(-c2noc(-c3cccc(Cl)c3)n2)cc(OC)c1OC	5.6%	-11.6%	2.4%	-1.0%	-6.0%	-4.9%
CC1=NN(c2ccccc2)C(=O)C1N=Nc1ccc(C)cc1 (stereo unspecified)	-2.5%	21.4%	1.2%	11.9%	0.6%	-17.0%
O=c1c(C=NCCCn2ccnc2)c(-c2ccccc2)[nH]n1-c1nc2ccccc2s1	2.1%	.	-4.1%	-2.2%	?	16.9µM*
O=[N+]([O-])c1nn(-c2ccc3c(c2)OCCO3)n(O)c1=NCc1ccc(F)cc1Cl	2.82µM*	3.55µM*	?	2.0%	?	?
CC(C)c1c(C(=O)N/N=C/c2cccnc2)nnn1-c1nonc1N	-0.2%	.	-1.8%	.	-2.8%[9.26 µM]	-17.3%
CCC(=O)Nc1nc2ccc3sc(C)nc3c2s1	?	15.5%	?	-6.9%	?	6.75µM*
O=C(/C=C/c1ccc(O)c(O)c1)OC1C[C@](O)(C(=O)O)C[C@@H](O)[C@H]1O (stereo partly specified)	.	6.2%	.	.	.	.
COc1cc(NC(=S)N2CCN(C/C=C/c3ccccc3)CC2)cc(OC)c1	-3.0%	13.3%	-0.6%	2.1%	-3.9%	0.8%
CCn1c(C)cc(/C=C2/SC(=S)N(CC(=O)O)C2=O)c1C	0.9%	-13.1%	5.2%	0.8%	-8.9%	2.69µM*
COC(=O)c1ccc(/C=C/c2nc3ccccc3c(=O)[nH]2)cc1	1.12µM*	.	0.501µM*	.	?	0.675µM*
COc1ccccc1CNC(=O)Cn1c(-c2cccs2)cc2cc(F)ccc21	.	.	.	.	.	2.1%
O=C(NCCCn1ccnc1)c1cn(-c2ccccc2)nc1-c1ccc(F)cc1	8.7%	12.1%	8.7%	-2.8%	4.5%	10.7µM*
O=C(O)c1cccc(NC(=O)c2cn(-c3ccccc3)nc2-c2ccncc2)c1	-3.0%	-3.2%	-0.6%	0.3%	-4.0%	16.9µM*
CCN(Cc1ccccc1)C(=O)Cn1c(=O)n(-c2ccc(C)c(C)c2)c(=O)c2c(C)c(C)sc21	.	0.2%	.	.	.	-11.5%
O=c1c2c3c(sc2nc(NCCOCCO)n1Cc1ccco1)CCCCC3	-4.9%	.	?	.	-1.3%	16.9µM*
C=C(C)Cn1c(=O)c2c(nc3n2CCN3c2ccc(CC)cc2)n(C)c1=O	.	.	.	.	.	-3.9%
c1ccc(CSc2ccc(-c3ccc4c(c3)OCO4)nn2)cc1	3.16µM*	17.8µM*	3.55µM*	-1.2%	?	2.69µM*
C(=C\n1nnc2ccccc21)/c1ccccn1	1.12µM*	.	2µM*	.	?	4.26µM*
COc1ccc(COC(=O)N/C=C/c2ccco2)cc1	3.8%	17.0%	4.1%	-3.9%	3.4%	?
SMILES	Rab9 promoter act	SMN2 splice up	NPC1 prom act	Luc counter	ELG1 genotox	FLuc counter
Cc1ccc(OC(=O)c2cc(-c3ccc4c(c3)OCCO4)on2)c(C)c1	.	.	.	.	.	1.51µM*
CCOc1ccc2nc(NC(=O)c3c([N+](=O)[O-])cnn3CC)sc2c1	0.7%	5.0%	-2.4%	-7.7%	-2.7%	?
Cc1ccc(/C=N/NC(=O)c2ccc3ccccc3c2)s1	-10.9%	.	-19.8%	.	?	26.9µM*
O=C(CSc1nccn1-c1ccccc1)Nc1nc2ccccc2s1	.	.	.	.	.	23.9µM*
COc1ccc(/C=N/NC(=O)c2ccc3c(c2)OCO3)c(C(=O)O)c1OC	0.3%	.	-1.6%	.	2.6%	-8.5%
O=C(O)CCc1nc(-c2ccc(Cl)cc2)no1	0.7%	7.4%	-1.9%	0.3%	1.1%	-6.8%
CCCc1cc(C(=O)Nc2sc(C)c(CC)c2C#N)no1	0.1%	6.3%	6.3%	-0.5%	7.4%	-14.4%
CCO/N=C(\N)c1[nH]ncc1Br	0.7%	.	-1.5%	.	1.8%	0.1%
O=C(Nc1ccc(SC(F)F)cc1)c1cc(-c2cccs2)on1	.	.	.	.	.	-14.1%
COc1ccc(Cl)cc1NC(=O)CSc1nnc2[nH]c(=O)cc(C)n12	.	.	.	.	.	4.6%
COC(=O)c1c(-c2cccs2)csc1NC(=O)c1ccc(C)cc1	.	.	.	.	.	5.36µM*
CC(=O)N1CCN(c2ccc(NC(=O)c3cccc(Cl)c3)cc2)CC1	?	.	2.24µM*	.	?	?
O=C(Nc1scc(-c2ccccc2)c1C(=O)O)c1ccccc1Cl	1.0%	.	-3.4%	.	1.1%	?
Cc1ccc(S(=O)(=O)c2nnn3c2nc(NCc2ccc4c(c2)OCO4)c2sccc23)cc1C	.	.	.	.	.	-5.5%
Cc1ccc(-c2nc3ccccc3[nH]2)cc1NC(=O)c1ccco1	10.6%	.	12.2%	-2.7%	24.1%	15.1µM*
CCOC(=O)c1ccc(Nc2nnc(C)c3ccccc23)cc1	10.1%	.	20.4%	.	3.0%	16.9µM*
CCOC(=O)c1sc(=NC(=O)c2cccc(Br)c2)n(C)c1C	4.47µM*	.	?	.	?	-19.6%
CCn1nc(C)c(/C=N\NC(=O)c2ccc3c(c2)OCO3)c1C	2.5%	18.8%	5.2%	-5.5%	15.4%	23.9µM*
O=C(O)c1ccccc1SCc1cn2cc(Cl)ccc2n1	3.16µM*	?	?	-0.3%	?	10.7µM*
CC[C@]12CCCN3CCc4c(n(c5ccccc45)C(=O)C1)[C@@H]32	-14.3%	.	-19.0%	.	3.9%	-1.8%
Cn1ccsc1=NC(=O)c1ccc(S(=O)(=O)C(F)F)cc1	3.55µM*	.	?	.	?	?
C/C(=N/NC(=O)c1ccc(C)s1)c1cccc(NC(=O)COc2ccc(Cl)cc2C)c1	3.1%	-7.6%	26.2%	2.3%	7.5%	5.36µM*
